The full ranking holds about 68,000 sequences; the median of “fluorescence intensity (a.u.)” is about 9,100, and the highest 2% start at about 16,000. For the sample, the highest values were picked, then their nearest neighbours and some sequences at random.
These sequences were tested against OsWRKY34 (Oryza sativa, UniProt Q0JBA9 1-250) (assay: protein-binding microarray (RPBM); PBS, 2% BSA, 51.3 ng/ul salmon testes DNA, 50 uM zinc acetate, 200 nM TF, 25 C, 1 h; high values mean tight binding). Conditions: protein: recombinant; tags: N-terminal polyhistidine and DsRed monomer fusion (pET32a); label: CyDye5-dUTP incorporated in the synthesized complementary strand; 3' TTTTT single-stranded linker to array surface; dsDNA, one strand shown.
In short: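 Using Ni–NTA, transcription factors fused N-terminally to polyhistidine and DsRed were purified after expression in E. coli BL21-CodonPlus. These were incubated at 200 nM with a blocked, double-stranded custom Agilent array for 1 h at 25 °C in a buffer containing 50 µM zinc acetate, and the array was washed. The binding signal is per-feature fluorescence intensity (arbitrary units) on an Axon 4000B scanner.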

Sequence of OsWRKY34 (Q0JBA9 entry or part of it): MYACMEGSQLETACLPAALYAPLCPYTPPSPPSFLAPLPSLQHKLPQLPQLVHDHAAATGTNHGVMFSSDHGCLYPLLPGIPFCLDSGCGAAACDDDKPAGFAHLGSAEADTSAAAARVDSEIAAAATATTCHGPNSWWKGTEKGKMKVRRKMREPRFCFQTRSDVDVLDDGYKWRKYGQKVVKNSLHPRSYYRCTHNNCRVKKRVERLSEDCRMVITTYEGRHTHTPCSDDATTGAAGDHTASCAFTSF

| Sequence | binding signal |
| --- | --- |
| GTGTTTTTTCTTCATTTGTCCCGTAATAAATTTATTTTTTCGGAGTCACCTAGTGCAG | 12500 fluorescence intensity (a.u.) |
| TCCTATCCCTACGAGCACTTCCGAAATATTGGACTGACATCGGAGTCACCTAGTGCAG | 8370 fluorescence intensity (a.u.) |
| TTTGTGTTGTCTAGACATTTTTTTCTATTTTTCACCTATTCGGAGTCACCTAGTGCAG | 9190 fluorescence intensity (a.u.) |
| TGCCACCACCTTACCCTTTGCCAACATGCATCCGCTCCAACGGAGTCACCTAGTGCAG | 19100 fluorescence intensity (a.u.) |
| GGAGGATGCGGGTGGTGGTGGAGGAGGAGGAGGCCGAGGTCGGAGTCACCTAGTGCAG | 12400 fluorescence intensity (a.u.) |
| TGTGTGTGTATATATATGTAGCCTGTTCGCACATCATCTTCGGAGTCACCTAGTGCAG | 13600 fluorescence intensity (a.u.) |
| ATCTCTCTCATATTCCTTCGATCTGCAGCTTGTACGTTGGCGGAGTCACCTAGTGCAG | 14500 fluorescence intensity (a.u.) |
| CCTAGACCCCTTCTCACGCCGCCAGCCCGTCACACCGAGTCGGAGTCACCTAGTGCAG | 8790 fluorescence intensity (a.u.) |
| TAGTGGGGAGGCGGTGGTGCTGCGGGGAGGGAGGGAGCACCGGAGTCACCTAGTGCAG | 12800 fluorescence intensity (a.u.) |
| TGCCGTGGGATGGGGTTGCGGGAGGAGGAGGGTGCTACTACGGAGTCACCTAGTGCAG | 17000 fluorescence intensity (a.u.) |
| AGGTACGCACGCGCGGTGGAGGAGGAGGAGGAGGAGGAGGCGGAGTCACCTAGTGCAG | 10900 fluorescence intensity (a.u.) |
| GTTGTCATTGTCGCGTCGTCACCTCTGATTGCGTCATTCCCGGAGTCACCTAGTGCAG | 16500 fluorescence intensity (a.u.) |
| GCCTTTGTCGGTCATGTTCCCATCGCTTTAGTTCTTCTCACGGAGTCACCTAGTGCAG | 15000 fluorescence intensity (a.u.) |
| ACCATCTTATTTAACGTAAAATATTTAATTTTCATTTTTACGGAGTCACCTAGTGCAG | 8480 fluorescence intensity (a.u.) |
| CATCGATCGCACTAGTGTCGCTCTCTGGAAGTAATAGCCTCGGAGTCACCTAGTGCAG | 8110 fluorescence intensity (a.u.) |
| GCTCAGCCGCCGTCGCCAGTCCAACCTCCGCCACCGCGGCCGGAGTCACCTAGTGCAG | 8640 fluorescence intensity (a.u.) |
| GTTAGTGTGTGGTTTGTTGCGTGCAGTCAGGTGCACTCGGCGGAGTCACCTAGTGCAG | 11000 fluorescence intensity (a.u.) |
| TTGGGGTTGGCGGGAATTAGGGTTTCGTTGGTGGGGTTTTCGGAGTCACCTAGTGCAG | 25900 fluorescence intensity (a.u.) |
| GATAGGTTGTGTGTGTGCAGTGTGTGTTTATAAGAGGTGACGGAGTCACCTAGTGCAG | 10200 fluorescence intensity (a.u.) |
| CTACCCTATGCTATGAGACCGCTCTTATTCCGGGGTTTAACGGAGTCACCTAGTGCAG | 9760 fluorescence intensity (a.u.) |
| GGTGGGTAGTTTTCTGCGTTTTCTTTTGTATTTTTGGTTGCGGAGTCACCTAGTGCAG | 11500 fluorescence intensity (a.u.) |

| Sequence | binding signal |
| --- | --- |
| TGTTTGACCGTTCGTCTTATTAAAATTTTTTTGTGAAATACGGAGTCACCTAGTGCAG | 8610 fluorescence intensity (a.u.) |
| AATGTATGACGCCGTTGACTTTTTAACAAATATTTGACATCGGAGTCACCTAGTGCAG | 20300 fluorescence intensity (a.u.) |
| GAGTTATCCTCACCACCCACCGCTCGTCGCCTCCACTCCGCGGAGTCACCTAGTGCAG | 8120 fluorescence intensity (a.u.) |
| GGTTCTGTTCTATATACTCCGACACCATACTGATTAGTCTCGGAGTCACCTAGTGCAG | 10900 fluorescence intensity (a.u.) |
| TCTCGAGGTTGTTACATTGTACTTGTCGCTAGCTCGTCATCGGAGTCACCTAGTGCAG | 8400 fluorescence intensity (a.u.) |
| GGTAGATTATATTAGGTTTTTCTTCGTGTTGTATTCACGACGGAGTCACCTAGTGCAG | 8720 fluorescence intensity (a.u.) |
| GATGATGATGATTTTGGTAGGAGATATGGATCGTGTTGGTCGGAGTCACCTAGTGCAG | 11300 fluorescence intensity (a.u.) |
| GCCATCCTCCGCGACGCACATCGTCCGTCCCACCACGATGCGGAGTCACCTAGTGCAG | 10400 fluorescence intensity (a.u.) |
| TGCACACATGCACACACGCGCGCGCTGCTGCTGCTGCTGACGGAGTCACCTAGTGCAG | 8160 fluorescence intensity (a.u.) |
| GGACCCACCTGCCGAACCAGCACGCATCGCGTCTCGCACCCGGAGTCACCTAGTGCAG | 8590 fluorescence intensity (a.u.) |
| TCGTTGATTTTTGACATGATGTTTGACCATTCTTATTATTCGGAGTCACCTAGTGCAG | 9750 fluorescence intensity (a.u.) |
| TCGCGCGTGTCACTGGGTTTGGGTTGGGTCTCTCTCTCTCCGGAGTCACCTAGTGCAG | 18400 fluorescence intensity (a.u.) |
| TTCGTTTCAAAATATTTGACACCGTTGACTTTTTAGCACACGGAGTCACCTAGTGCAG | 25700 fluorescence intensity (a.u.) |
| GGTGGTGCGCGAGCGTCGGCGGTCGGCGGGAGGGCGGGAGCGGAGTCACCTAGTGCAG | 9180 fluorescence intensity (a.u.) |
| AGACGAATGGTCAAACACGTATTAAAAAGTCAACGGTGTCCGGAGTCACCTAGTGCAG | 19700 fluorescence intensity (a.u.) |
| TGGTCTGGCAGTTTTTGAGACGGGGAGTTGACTCAGATATCGGAGTCACCTAGTGCAG | 9260 fluorescence intensity (a.u.) |
| GTGGGTTCTTTGTGGGGTCTCTTATAGTTTTCACTGCCAGCGGAGTCACCTAGTGCAG | 20500 fluorescence intensity (a.u.) |
| ACTTTTTTTCTCAATCTGTGCTCTTTCACGTGTTTGACTTCGGAGTCACCTAGTGCAG | 11400 fluorescence intensity (a.u.) |
| GGTCTGGTTTTCCGTGTGTGCACGGTCGGGGTGCGCGTGGCGGAGTCACCTAGTGCAG | 14300 fluorescence intensity (a.u.) |
| ATTTTCATTTGGTTGGTGTGGTTATCTCTTTTTTCATTTACGGAGTCACCTAGTGCAG | 20700 fluorescence intensity (a.u.) |
| CTCTTTTCTTTCTTTTCTTTTCCTTTCTTTTTCCTTTCTTCGGAGTCACCTAGTGCAG | 8540 fluorescence intensity (a.u.) |
